# Laboratory results from PubChem BioAssay (NCI).
# About 83,000 compounds went through this panel and 20% of them were active in at least one assay; those are over-represented in the sample as a whole.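 Negative percent growth values reflect cell death: -40 means 40% of the cells present at the start died, and -100 means all died.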 Calls of active or inactive are those of the source. The calls were made as follows: active = growth percent below 10; inactive = the rest.
# Tested on: NCI-H460 lung
# Experiment: NCI-60 one-dose screen, 48 h (100 = growth as untreated, 0 = no growth, -100 = all killed)
# Conditions: 10 µM unless noted
row,SMILES,growth
1,C=CCC(=O)N[C@H](/C=C/C(=O)O)Cc1ccc(-c2cc(Cl)cc(Cl)c2)cc1,99.6% (inactive)
2,CCN1CCN(c2cc(C)nc(N(CCCNc3ccnc4cc(Cl)ccc34)Cc3cccs3)n2)CC1,5.44% (active)
3,COC(=O)CCCNc1c(-c2c(O)c(O)cc3c(O)c(-c4c(C)cc5c(-c6nc7ccccn7c6NCCCC(=O)OC)c(O)c(O)cc5c4O)c(C)cc23)nc2ccccn12,6.59% (active)
4,Cn1ncc(Cl)c1-c1cc(C(=O)N[C@H](CN)Cc2ccc(F)c(F)c2)oc1Cl,2.97% (active)
5,O=c1[nH]c(N2CCOCC2)nc2scc(-c3ccccc3)c12,110% (inactive)
6,Cc1cc2c(-c3nc4ccccn4c3NC3CCCCC3)c(O)c(O)cc2c(O)c1-c1c(C)cc2c(-c3nc4ccccn4c3NC3CCCCC3)c(O)c(O)cc2c1O,19.2% (inactive)
7,CC(C)C1CCC(C)C(C2(C#N)C(N)=NC(N)=C2C#N)C1=O (centres undefined),105% (inactive)
8,Cc1cc(N2CCCC2)nc(N(CCCNc2ccnc3cc(Cl)ccc23)Cc2ccc3c(c2)OCO3)n1,5.83% (active)
9,[2H]C1([2H])[C@H](C)O[C@H](C)C([2H])([2H])N1c1ccc(NC(=O)c2cccc(-c3ccc(OC(F)(F)F)cc3)c2C)cn1,85.1% (inactive)
10,Cc1cc2c(-c3nc4ccccn4c3NC34CC5CC(CC(C5)C3)C4)c(O)c(O)cc2c(O)c1-c1c(C)cc2c(-c3nc4ccccn4c3NC34CC5CC(CC(C5)C3)C4)c(O)c(O)cc2c1O,5.53% (active)
11,CC[C@H](Nc1ncnc2nc[nH]c12)c1nc2cccc(F)c2c(=O)n1-c1ccccc1,79.9% (inactive)
12,COC(=O)C1=C(C(=O)OC)C23C=C(C)C1C2=C(C)C1(CC1)[C@@](C)(O)C3=O (some centres undefined),0.847% (active)
13,c1ccc2c(c1)CCN(NCCN1CCCC1)C2,107% (inactive)
14,Cc1cc(N(CCNc2ccnc3cc(Cl)ccc23)Cc2cccs2)nc(Cl)n1,-10.7% (active)
15,COc1cc(-c2nc(C(=O)Nc3ccc(C)cc3)nn2-c2ccc(F)c(F)c2)cc(OC)c1OC,106% (inactive)
16,O=C(Cn1c(=O)ccn(CCCCCCCCOc2ccc(Br)cc2)c1=O)Nc1ccc(Oc2ccc(Cl)cc2)cc1,56.8% (inactive)
17,Cc1ccc(-c2cc3c(SCC(=O)Nc4cc(C(F)(F)F)ccc4Cl)nccn3n2)cc1,14.2% (inactive)
18,CCCc1cc2cc(-n3nc(C)c4c3CC(C)(C)CC4=O)cc(NC3CCC(O)CC3)c2c(=O)[nH]1 (centres undefined),17.6% (inactive)
19,COc1ccc(C(=O)c2cc(OC)c(OC)c(OC)c2)cc1/C=C/C(=O)c1ccc(F)cc1,92.9% (inactive)
20,CC(C)=CCc1cc2c(cc1O)C1=C(C(=O)C3=C(C1=O)S(=O)(=O)CCN3)C(C=C(C)C)O2 (centres undefined),-50.4% (active)

row,SMILES,growth
1,CN1CCN(c2nc(NCCNc3ccnc4cc(Cl)ccc34)c3ccccc3n2)CC1,11.6% (inactive)
2,COc1ccc(CCCc2c3[n+](cc4c(OC)c(OC)ccc24)CCc2cc4c(cc2-3)OCO4)cc1,52.4% (inactive)
3,N#Cc1cc2[nH]c3ccc(OC(F)(F)F)cc3c2oc1=O,87.6% (inactive)
4,CCN1CCN(CCCN(C[C@H]2Cc3ccccc3CN2)[C@H]2CCCc3cccnc32)CC1,89.8% (inactive)
5,Clc1ccc2c(NCCCNCc3ccc4c(c3)OCO4)ccnc2c1,60.5% (inactive)
6,Cc1cc(N2CCOCC2)nc(N(CCNc2ccnc3cc(Cl)ccc23)Cc2cccs2)n1,7.16% (active)
7,CCN1CCN(c2cc(C)nc(N(CCCNc3ccnc4cc(Cl)ccc34)Cc3ccc4c(c3)OCO4)n2)CC1,7.01% (active)
8,COc1cc(-c2cc(-c3ccc(Nc4ccnc5cc(Cl)ccc45)cc3)nc(N3CCOCC3)n2)cc(OC)c1OC,-43.9% (active)
9,COC(=O)C1CCc2sc3ncnc(Nc4cn[nH]c4C(=O)Nc4ccc(CN5CCN(C)CC5)cc4)c3c21 (centres undefined),-59% (active)
10,CO/C=C/C(=O)c1cc2cnc3c(=N)cc(NC(=O)C(C)C)c([nH]1)c23,5.42% (active)
11,CCN1CCN(c2nc(C)cc(N(CCNc3ccnc4cc(Cl)ccc34)Cc3ccc4c(c3)OCO4)n2)CC1,18.1% (inactive)
12,N#CC(C#N)=NO,108% (inactive)
13,C=CC(=O)N(C)[C@H]1C[C@H]2OC(C)(C1OC)n1c3ccccc3c3c4c(c5c6ccccc6n2c5c31)C(=O)NC4 (some centres undefined),1.35% (active)
14,Cc1ccc(NC(=O)NC(=O)CSc2nc3ccccc3nc2C)cc1,64.9% (inactive)
15,C=CCn1c(=O)c2cnc(Nc3ccc(N4CCN(C)CC4)cc3)nc2n1-c1cccc(C(C)(C)O)n1,12% (inactive)
16,Clc1ccc2c(NCCNc3nc(N4CCCC4)nc4ccccc34)ccnc2c1,-23.6% (active)
17,Clc1ccc(/C=C/c2cc(N3CCOCC3)c3cc(Cl)c(Cl)cc3n2)cc1,95% (inactive)
18,Nc1ncnc2c1ccn2-c1cccc(NC(=O)c2ccc(N3CCOCC3)c(C(F)(F)F)c2)c1,28.8% (inactive)
19,CC12O[C@H](C[C@@H](OC(=O)CCC(=O)O)[C@H]1O)n1c3ccccc3c3c4c(c5c6ccccc6n2c5c31)C(=O)NC4=O,20.2% (inactive)
